Columns and labels:
[1] = biological target: Sphingosine kinase 1 (Homo sapiens) (UniProt Q9NYA1); details: at 1 µM;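 further: mean SPHK1 inhibition value reported from the GSK PKIS kinase panel screen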
[2] = biological target: T1, Sphingosine kinase 2 (Homo sapiens) (UniProt Q9NRA0); details: at 0.1 µM
T1 sequence (whole entry): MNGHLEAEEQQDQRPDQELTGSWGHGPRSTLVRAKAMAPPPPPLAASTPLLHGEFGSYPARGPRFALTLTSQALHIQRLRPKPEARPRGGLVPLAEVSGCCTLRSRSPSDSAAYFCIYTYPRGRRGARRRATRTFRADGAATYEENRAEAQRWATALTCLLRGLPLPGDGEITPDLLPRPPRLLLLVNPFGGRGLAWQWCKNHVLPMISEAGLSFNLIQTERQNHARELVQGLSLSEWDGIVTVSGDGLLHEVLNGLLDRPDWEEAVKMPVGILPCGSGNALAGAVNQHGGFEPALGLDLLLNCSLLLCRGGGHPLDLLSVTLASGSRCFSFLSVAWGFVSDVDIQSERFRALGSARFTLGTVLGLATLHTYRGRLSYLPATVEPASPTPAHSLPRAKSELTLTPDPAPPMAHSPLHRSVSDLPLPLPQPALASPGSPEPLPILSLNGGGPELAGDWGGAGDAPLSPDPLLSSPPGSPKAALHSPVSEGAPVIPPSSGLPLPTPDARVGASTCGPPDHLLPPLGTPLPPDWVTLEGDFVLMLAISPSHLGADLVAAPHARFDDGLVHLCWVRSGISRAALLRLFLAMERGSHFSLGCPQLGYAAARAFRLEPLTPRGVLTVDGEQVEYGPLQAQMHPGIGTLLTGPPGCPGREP

[3] = biological target: T1, Sphingosine kinase 2 (Homo sapiens); details: at 1 µM
[4] = biological target: Casein kinase II subunit alpha (Homo sapiens) (UniProt P68400); details: at 0.1 µM
[5] = biological target: Casein kinase II subunit alpha (Homo sapiens) (UniProt P68400); details: at 1 µM
[6] = biological target: T2, Inhibitor of nuclear factor kappa-B kinase subunit alpha (Homo sapiens) (UniProt O15111); details: at 0.1 µM
T2 sequence (whole entry): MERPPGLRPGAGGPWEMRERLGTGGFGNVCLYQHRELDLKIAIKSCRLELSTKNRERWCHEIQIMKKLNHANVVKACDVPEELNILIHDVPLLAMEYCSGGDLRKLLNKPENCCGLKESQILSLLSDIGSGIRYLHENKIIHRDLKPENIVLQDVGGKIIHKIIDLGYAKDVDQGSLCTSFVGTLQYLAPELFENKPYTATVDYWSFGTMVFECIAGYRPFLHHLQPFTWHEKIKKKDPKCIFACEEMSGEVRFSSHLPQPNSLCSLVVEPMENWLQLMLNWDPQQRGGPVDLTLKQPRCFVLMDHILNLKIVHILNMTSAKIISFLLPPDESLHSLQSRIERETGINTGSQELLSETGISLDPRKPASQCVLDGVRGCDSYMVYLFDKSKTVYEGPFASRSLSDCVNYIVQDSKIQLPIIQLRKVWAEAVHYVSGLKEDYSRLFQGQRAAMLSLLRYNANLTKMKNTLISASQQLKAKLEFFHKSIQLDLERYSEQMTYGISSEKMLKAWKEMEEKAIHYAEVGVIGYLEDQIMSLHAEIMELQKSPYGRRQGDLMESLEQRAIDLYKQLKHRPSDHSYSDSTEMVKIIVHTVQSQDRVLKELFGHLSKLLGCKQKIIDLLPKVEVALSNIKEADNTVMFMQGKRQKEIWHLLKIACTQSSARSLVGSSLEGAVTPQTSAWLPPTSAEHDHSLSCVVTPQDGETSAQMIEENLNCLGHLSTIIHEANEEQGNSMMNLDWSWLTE

[7] = biological target: T2, Inhibitor of nuclear factor kappa-B kinase subunit alpha (Homo sapiens); details: at 1 µM
[8] = biological target: T3, Inhibitor of nuclear factor kappa-B kinase subunit beta (Homo sapiens) (UniProt O14920); details: at 0.1 µM
T3 sequence (whole entry): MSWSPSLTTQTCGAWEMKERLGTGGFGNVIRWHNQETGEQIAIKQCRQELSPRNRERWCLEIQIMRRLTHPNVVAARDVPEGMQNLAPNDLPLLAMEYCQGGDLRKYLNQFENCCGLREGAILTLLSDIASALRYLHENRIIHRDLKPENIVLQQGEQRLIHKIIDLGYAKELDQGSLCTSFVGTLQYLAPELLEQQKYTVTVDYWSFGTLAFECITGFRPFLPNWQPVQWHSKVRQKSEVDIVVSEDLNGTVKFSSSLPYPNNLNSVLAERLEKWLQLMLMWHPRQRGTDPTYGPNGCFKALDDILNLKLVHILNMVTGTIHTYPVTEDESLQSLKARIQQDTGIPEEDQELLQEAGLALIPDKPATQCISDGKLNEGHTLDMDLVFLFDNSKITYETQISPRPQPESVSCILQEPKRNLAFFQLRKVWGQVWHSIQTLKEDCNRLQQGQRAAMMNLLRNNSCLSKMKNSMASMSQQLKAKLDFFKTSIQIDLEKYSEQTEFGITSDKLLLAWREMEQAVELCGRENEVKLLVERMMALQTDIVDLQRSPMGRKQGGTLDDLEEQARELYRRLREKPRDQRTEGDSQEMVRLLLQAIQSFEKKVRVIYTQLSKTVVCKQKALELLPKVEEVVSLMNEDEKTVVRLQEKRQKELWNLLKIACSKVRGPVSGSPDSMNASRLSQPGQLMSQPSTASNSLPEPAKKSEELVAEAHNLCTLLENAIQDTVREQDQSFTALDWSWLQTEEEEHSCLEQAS

[9] = biological target: T3, Inhibitor of nuclear factor kappa-B kinase subunit beta (Homo sapiens); details: at 1 µM
[10] = biological target: T4, Inhibitor of nuclear factor kappa-B kinase subunit epsilon (Homo sapiens) (UniProt Q14164); details: at 0.1 µM
T4 sequence (whole entry): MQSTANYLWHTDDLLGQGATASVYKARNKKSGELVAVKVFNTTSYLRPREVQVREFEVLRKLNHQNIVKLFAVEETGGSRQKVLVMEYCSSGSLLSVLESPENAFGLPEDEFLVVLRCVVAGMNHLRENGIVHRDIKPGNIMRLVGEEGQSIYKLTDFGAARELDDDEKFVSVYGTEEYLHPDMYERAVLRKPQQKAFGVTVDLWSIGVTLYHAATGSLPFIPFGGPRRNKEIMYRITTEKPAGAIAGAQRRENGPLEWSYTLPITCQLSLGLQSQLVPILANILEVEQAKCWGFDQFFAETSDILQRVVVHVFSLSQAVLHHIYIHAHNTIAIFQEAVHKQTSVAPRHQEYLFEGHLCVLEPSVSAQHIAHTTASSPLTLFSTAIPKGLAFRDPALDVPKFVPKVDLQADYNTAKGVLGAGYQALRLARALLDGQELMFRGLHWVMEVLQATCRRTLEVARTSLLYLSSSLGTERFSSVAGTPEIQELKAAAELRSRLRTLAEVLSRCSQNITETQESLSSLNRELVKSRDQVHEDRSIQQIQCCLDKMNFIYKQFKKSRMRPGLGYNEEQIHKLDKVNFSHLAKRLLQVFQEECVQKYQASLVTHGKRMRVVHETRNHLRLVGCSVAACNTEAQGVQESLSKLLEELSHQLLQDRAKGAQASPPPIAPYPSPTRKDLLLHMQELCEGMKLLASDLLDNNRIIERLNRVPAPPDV

[11] = biological target: T4, Inhibitor of nuclear factor kappa-B kinase subunit epsilon (Homo sapiens); details: at 1 µM
[12] = biological target: T5, Serine/threonine-protein kinase Nek1 (Homo sapiens) (UniProt Q96PY6); details: at 0.1 µM
T5 sequence (whole entry): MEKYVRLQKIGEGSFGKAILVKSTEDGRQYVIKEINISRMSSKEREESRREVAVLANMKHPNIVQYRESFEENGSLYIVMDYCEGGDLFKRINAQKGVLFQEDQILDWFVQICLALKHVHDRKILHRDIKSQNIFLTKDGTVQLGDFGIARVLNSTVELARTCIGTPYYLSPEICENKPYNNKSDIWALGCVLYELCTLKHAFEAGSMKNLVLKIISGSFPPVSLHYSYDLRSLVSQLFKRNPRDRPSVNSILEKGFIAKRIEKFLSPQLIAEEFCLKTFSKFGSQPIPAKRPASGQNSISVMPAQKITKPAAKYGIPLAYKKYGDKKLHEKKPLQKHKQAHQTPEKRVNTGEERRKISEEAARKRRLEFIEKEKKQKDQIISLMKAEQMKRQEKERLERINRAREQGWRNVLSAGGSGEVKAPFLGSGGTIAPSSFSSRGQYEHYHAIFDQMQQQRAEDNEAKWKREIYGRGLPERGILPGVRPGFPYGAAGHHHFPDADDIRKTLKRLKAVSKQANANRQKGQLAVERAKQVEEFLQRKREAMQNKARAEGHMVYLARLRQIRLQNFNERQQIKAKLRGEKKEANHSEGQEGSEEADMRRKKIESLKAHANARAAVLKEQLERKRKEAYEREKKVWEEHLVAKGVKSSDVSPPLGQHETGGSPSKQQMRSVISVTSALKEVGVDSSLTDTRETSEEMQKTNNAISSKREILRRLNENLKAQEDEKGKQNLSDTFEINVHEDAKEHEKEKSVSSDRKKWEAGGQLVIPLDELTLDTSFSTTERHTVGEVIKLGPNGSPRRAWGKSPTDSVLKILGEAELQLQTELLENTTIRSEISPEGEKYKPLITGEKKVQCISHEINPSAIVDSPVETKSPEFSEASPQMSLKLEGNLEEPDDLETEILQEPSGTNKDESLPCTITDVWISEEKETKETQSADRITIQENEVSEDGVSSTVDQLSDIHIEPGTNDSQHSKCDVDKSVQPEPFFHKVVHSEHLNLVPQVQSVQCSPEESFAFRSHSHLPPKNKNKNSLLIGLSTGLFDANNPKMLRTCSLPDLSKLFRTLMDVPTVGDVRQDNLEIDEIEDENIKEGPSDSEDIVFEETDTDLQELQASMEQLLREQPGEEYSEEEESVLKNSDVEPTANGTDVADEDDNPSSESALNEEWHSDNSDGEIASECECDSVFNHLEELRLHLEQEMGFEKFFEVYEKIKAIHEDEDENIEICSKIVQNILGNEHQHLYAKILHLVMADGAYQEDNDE

[13] = biological target: T5, Serine/threonine-protein kinase Nek1 (Homo sapiens); details: at 1 µM
[14] = biological target: T6, Serine/threonine-protein kinase Nek2 (Homo sapiens) (UniProt P51955); details: at 0.1 µM
T6 sequence (whole entry): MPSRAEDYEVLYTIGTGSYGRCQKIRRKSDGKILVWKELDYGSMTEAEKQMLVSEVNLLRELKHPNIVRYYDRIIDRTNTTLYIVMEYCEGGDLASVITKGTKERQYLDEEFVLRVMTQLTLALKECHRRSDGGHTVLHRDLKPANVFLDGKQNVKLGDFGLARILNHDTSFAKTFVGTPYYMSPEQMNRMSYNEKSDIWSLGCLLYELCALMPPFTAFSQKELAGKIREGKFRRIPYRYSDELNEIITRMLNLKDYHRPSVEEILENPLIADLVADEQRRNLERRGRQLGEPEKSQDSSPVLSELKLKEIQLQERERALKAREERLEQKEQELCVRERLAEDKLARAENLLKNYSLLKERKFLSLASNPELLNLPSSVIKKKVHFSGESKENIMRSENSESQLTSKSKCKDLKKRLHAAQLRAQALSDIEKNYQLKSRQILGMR

[15] = biological target: T6, Serine/threonine-protein kinase Nek2 (Homo sapiens); details: at 1 µM
[16] = biological target: Serine/threonine-protein kinase Nek6 (Homo sapiens) (UniProt Q9HC98); details: at 0.1 µM
[17] = biological target: Serine/threonine-protein kinase Nek6 (Homo sapiens) (UniProt Q9HC98); details: at 1 µM
[18] = biological target: Serine/threonine-protein kinase Nek7 (Homo sapiens) (UniProt Q8TDX7); details: at 0.1 µM
[19] = biological target: Serine/threonine-protein kinase Nek7 (Homo sapiens) (UniProt Q8TDX7); details: at 1 µM
[20] = biological target: T7, Serine/threonine-protein kinase Nek9 (Homo sapiens) (UniProt Q8TD19); details: at 0.1 µM;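 further: reported value is the mean percent inhibition of NEK9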
T7 sequence (whole entry): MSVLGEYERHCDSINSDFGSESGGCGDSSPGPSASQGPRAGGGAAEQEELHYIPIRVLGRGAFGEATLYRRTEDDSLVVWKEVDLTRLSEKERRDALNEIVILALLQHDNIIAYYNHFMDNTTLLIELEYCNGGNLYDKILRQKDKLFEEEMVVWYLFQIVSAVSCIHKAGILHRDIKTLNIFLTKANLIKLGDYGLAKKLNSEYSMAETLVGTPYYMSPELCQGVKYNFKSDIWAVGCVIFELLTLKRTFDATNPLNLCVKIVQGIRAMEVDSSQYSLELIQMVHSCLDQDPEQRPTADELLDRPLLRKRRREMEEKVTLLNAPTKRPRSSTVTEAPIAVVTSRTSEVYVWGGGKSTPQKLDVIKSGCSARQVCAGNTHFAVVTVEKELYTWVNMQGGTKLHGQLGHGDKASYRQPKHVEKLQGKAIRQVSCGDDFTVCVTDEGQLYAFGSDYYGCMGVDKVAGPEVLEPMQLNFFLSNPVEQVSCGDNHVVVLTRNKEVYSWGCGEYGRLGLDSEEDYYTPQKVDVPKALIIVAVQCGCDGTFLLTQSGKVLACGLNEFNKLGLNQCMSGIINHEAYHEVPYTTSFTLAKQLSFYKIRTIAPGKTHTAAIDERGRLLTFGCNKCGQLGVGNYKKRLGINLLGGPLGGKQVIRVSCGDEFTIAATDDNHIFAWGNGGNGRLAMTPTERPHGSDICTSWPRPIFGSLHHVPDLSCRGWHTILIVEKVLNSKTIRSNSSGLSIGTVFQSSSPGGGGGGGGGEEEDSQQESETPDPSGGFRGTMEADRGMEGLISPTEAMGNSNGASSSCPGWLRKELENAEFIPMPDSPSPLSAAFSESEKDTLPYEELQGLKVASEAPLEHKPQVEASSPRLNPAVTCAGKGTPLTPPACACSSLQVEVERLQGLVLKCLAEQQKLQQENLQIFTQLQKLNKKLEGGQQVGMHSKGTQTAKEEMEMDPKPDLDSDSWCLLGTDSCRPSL

Serine/threonine-protein kinase Nek6 (Homo sapiens), sequence (Q9HC98 whole entry): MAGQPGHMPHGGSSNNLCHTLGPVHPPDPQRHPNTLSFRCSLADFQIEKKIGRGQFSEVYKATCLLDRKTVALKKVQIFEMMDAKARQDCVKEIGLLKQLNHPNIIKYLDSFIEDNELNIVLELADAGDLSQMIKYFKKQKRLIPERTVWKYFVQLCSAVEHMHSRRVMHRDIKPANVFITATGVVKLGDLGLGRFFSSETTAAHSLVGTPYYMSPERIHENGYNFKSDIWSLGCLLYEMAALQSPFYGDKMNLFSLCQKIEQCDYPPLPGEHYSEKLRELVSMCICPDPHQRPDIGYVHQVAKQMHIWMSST
Serine/threonine-protein kinase Nek7 (Homo sapiens), sequence (Q8TDX7 whole entry, looked up): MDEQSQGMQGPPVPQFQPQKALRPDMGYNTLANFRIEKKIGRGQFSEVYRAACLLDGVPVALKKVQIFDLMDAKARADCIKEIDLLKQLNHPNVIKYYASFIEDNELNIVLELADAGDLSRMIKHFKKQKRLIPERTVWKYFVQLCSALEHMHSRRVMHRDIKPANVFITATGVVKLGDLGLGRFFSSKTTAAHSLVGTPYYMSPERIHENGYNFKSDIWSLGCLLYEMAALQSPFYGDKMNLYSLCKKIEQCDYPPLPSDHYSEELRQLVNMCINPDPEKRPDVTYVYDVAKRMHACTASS
Casein kinase II subunit alpha (Homo sapiens), sequence (P68400 whole entry, looked up): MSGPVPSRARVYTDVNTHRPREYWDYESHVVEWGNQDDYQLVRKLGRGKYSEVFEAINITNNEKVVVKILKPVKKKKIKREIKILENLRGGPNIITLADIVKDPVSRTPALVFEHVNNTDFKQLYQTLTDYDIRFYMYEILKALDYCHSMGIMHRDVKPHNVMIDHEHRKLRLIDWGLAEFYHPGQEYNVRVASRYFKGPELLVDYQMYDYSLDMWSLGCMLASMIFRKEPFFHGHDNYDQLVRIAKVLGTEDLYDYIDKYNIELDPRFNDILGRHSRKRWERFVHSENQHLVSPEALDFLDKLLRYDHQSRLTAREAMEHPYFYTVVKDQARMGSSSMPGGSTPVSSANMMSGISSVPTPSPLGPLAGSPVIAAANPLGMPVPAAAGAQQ
Sphingosine kinase 1 (Homo sapiens), sequence (Q9NYA1 whole entry): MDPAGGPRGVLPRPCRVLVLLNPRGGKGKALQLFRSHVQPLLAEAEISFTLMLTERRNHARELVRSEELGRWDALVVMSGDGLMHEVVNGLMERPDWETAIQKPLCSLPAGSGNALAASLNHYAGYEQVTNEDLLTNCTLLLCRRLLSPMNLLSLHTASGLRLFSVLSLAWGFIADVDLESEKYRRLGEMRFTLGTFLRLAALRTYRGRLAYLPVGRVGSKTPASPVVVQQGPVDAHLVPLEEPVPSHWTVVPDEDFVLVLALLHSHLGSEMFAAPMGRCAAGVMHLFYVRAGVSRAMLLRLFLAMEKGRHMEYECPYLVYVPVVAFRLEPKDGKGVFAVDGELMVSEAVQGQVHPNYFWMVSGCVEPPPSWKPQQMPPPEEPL

COc1ccccc1Nc1ncc(-c2ccccc2)o1
inhibition [1]: -6.75%
inhibition [2]: -0.59%
inhibition [3]: -0.16%
inhibition [4]: 6.18%
inhibition [5]: 8.04%
inhibition [6]: 10.7%
inhibition [7]: 9.03%
inhibition [8]: 9.9%
inhibition [9]: 9.61%
inhibition [10]: 9.49%
inhibition [11]: 7.83%
inhibition [12]: 3.62%
inhibition [13]: 3%
inhibition [14]: 6.46%
inhibition [15]: 6.16%
inhibition [16]: 0.52%
inhibition [17]: 1.67%
inhibition [18]: 2.39%
inhibition [19]: 5.45%
inhibition [20]: 5.2%

Cc1nn(C)c2cc(N(C)c3ccnc(Nc4cccc(S(N)(=O)=O)c4)n3)ccc12
inhibition [1]: 1.31%
inhibition [2]: 0.44%
inhibition [3]: 0.14%
inhibition [4]: 2.59%
inhibition [5]: 1.94%
inhibition [6]: 2.21%
inhibition [7]: 3.6%
inhibition [8]: 4.27%
inhibition [9]: 4.54%
inhibition [10]: 4.1%
inhibition [11]: 4.76%
inhibition [12]: 2.28%
inhibition [13]: 3.95%
inhibition [14]: 3.82%
inhibition [15]: 5.14%
inhibition [16]: 0.43%
inhibition [17]: 1.3%
inhibition [18]: 5.76%
inhibition [19]: 3.53%
inhibition [20]: 8.48%
